Source: PubChem BioAssay (EPA / NIEHS)
Calls of active or inactive are those of the source. The calls were made as follows: active = hit-call score of the fitted dose curve at least 0.9, where 1 is the maximum; inactive = score below 0.9.

Experiments:
Conditions in all cases: mRNA level, 48 h; actives raise or lower the signal
[1] = read-out: Glutamate-cysteine ligase catalytic (GCLC), GCLC (gene 2729); experiment: LTEA_HepaRG_GCLC: Life Technologies and Expression Analysis (LTEA) Assay for Glutamate-cysteine ligase catalytic (GCLC) using HepaRG (AID 2283498)
Summary of the method: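 HepaRG, 48 h exposure, 8-pt half-log series from 100 uM, 0.5% DMSO vehicle; TaqMan qRT-PCR for GCLC mRNA, housekeeping-normalized; bidirectional curve fit vs DMSO baseline.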

[2] = read-out: growth arrest and DNA damage 45 (GADD45G), GADD45G (gene 10912); experiment: LTEA_HepaRG_GADD45G: Life Technologies and Expression Analysis (LTEA) Assay for growth arrest and DNA damage 45 (GADD45G) using HepaRG (AID 2283499)
Summary of the method: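 Differentiated human HepaRG cells, 48 h post-plating, exposed 48 h in serum-free induction medium to 8 half-log concentrations (top 100 uM, 0.5% DMSO) in duplicate. GADD45G mRNA measured by Fluidigm TaqMan qRT-PCR, normalized to ACTB, GAPDH, POLR2A; bidirectional fit versus DMSO.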

[3] = read-out: Glutamate-cysteine ligase regulatory (GCLM), GCLM (gene 2730); experiment: LTEA_HepaRG_GCLM: Life Technologies and Expression Analysis (LTEA) Assay for Glutamate-cysteine ligase regulatory (GCLM) using HepaRG (AID 2283500)
Summary of the method: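 Endpoint is GCLM transcript level by qRT-PCR, normalized to three housekeeping genes, after 48 h chemical exposure of human HepaRG cells (0.5% DMSO vehicle, top 100 uM, half-log dilutions). Fitting was bidirectional relative to DMSO.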

[4] = read-out: Glutathione S-transferase M3 (GSTM3), GSTM3 (gene 2947); experiment: LTEA_HepaRG_GSTM3: Life Technologies and Expression Analysis (LTEA) Assay for Glutathione S-transferase M3 (GSTM3) using HepaRG (AID 2283501)
Summary of the method: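 Differentiated human HepaRG cells were exposed in duplicate for 48 h in serum-free induction medium, 8 points from 100 uM top in half-log steps, 0.5% DMSO. GSTM3 mRNA was measured by TaqMan qRT-PCR, normalized to ACTB, GAPDH and POLR2A; bidirectional fit versus DMSO.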

[5] = read-out: Heat shock 70 kDa protein 1 (HSPA1A), gene 3303; experiment: LTEA_HepaRG_HSPA1A: Life Technologies and Expression Analysis (LTEA) Assay for Heat shock 70 kDa protein 1 (HSPA1A) using HepaRG (AID 2283502)
Summary of the method: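 Cells were plated and cultured for 48 h, then switched to serum-free induction medium. Chemicals were added at eight half-log concentrations up to 100 uM for 48 h. RNA was then isolated and HSPA1A measured by qRT-PCR with bidirectional curve fitting against DMSO.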

[6] = read-out: Hypoxia-inducible factor 1-alpha (Homo sapiens) (UniProt Q16665); experiment: LTEA_HepaRG_HIF1A: Life Technologies and Expression Analysis (LTEA) Assay for Hypoxia-inducible factor 1 (HIF1A) Trancription factor using HepaRG (AID 2283503)
Summary of the method: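 HIF1A transcript level read by qRT-PCR (ACTB, GAPDH, POLR2A normalization) after 48 h chemical exposure of HepaRG cultures. Eight half-log concentrations, top 100 uM, 0.5% DMSO vehicle, duplicates; bidirectional curve fit against DMSO baseline.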

[7] = read-out: 3-Hydroxy-3-Methylglutaryl-CoA Synthase 2 (HMGCS2), HMGCS2 (gene 3158); experiment: LTEA_HepaRG_HMGCS2: Life Technologies and Expression Analysis (LTEA) Assay for 3-Hydroxy-3-Methylglutaryl-CoA Synthase 2 (HMGCS2) using HepaRG (AID 2283504)
Summary of the method: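 Human HepaRG cells in serum-free induction medium were exposed in duplicate for 48 h to 8-point half-log series from 100 uM top in 0.5% DMSO. HMGCS2 mRNA measured by TaqMan qRT-PCR, normalised to ACTB, GAPDH, POLR2A; bidirectional fit versus DMSO.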

[8] = read-out: HGF (gene 3082); experiment: LTEA_HepaRG_HGF: Life Technologies and Expression Analysis (LTEA) Assay for Hepatocyte Growth Facto (HGF) using HepaRG (AID 2283505)
Summary of the method: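 Differentiated HepaRG cells in serum-free induction medium exposed 48 h in duplicate, 8 half-log concentrations from 100 uM in 0.5% DMSO. HGF mRNA by qRT-PCR, normalised to ACTB, GAPDH, POLR2A; bidirectional fitting.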

[9] = read-out: Insulin Like Growth Factor 1 (IGF1), IGF1 (gene 3479); experiment: LTEA_HepaRG_IGF1: Life Technologies and Expression Analysis (LTEA) Assay for Insulin Like Growth Factor 1 (IGF1) using HepaRG (AID 2283506)
Summary of the method: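 Cells are thawed, plated and cultured 48 h, then exposed in duplicate to chemical (highest 100 uM, half-log steps, 0.5% DMSO) for another 48 h. Total RNA is analysed by Fluidigm qRT-PCR for IGF1 expression relative to vehicle.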

[10] = read-out: Intercellular Adhesion Molecule 1 (ICAM1), ICAM1 (gene 3383); experiment: LTEA_HepaRG_ICAM1: Life Technologies and Expression Analysis (LTEA) Assay for Intercellular Adhesion Molecule 1 (ICAM1) using HepaRG (AID 2283507)
Summary of the method: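 Differentiated human HepaRG cells in serum-free induction medium exposed 48 h in duplicate to 8 half-log concentrations (top 100 uM, 0.5% DMSO). ICAM1 mRNA quantified by TaqMan qRT-PCR, normalized to ACTB, GAPDH and POLR2A; bidirectional fitting versus DMSO.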

[11] = read-out: Insulin-like growth factor-binding protein 1 (IGFBP1), IGFBP1 (gene 3484); experiment: LTEA_HepaRG_IGFBP1: Life Technologies and Expression Analysis (LTEA) Assay for Insulin-like growth factor-binding protein 1 (IGFBP1) using HepaRG (AID 2283508)
Summary of the method: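 HepaRG cells, plated 48 h then switched to serum-free induction medium, exposed in duplicate for 48 h to 8-point half-log series from 100 uM in 0.5% DMSO. mRNA measured by qRT-PCR, normalized to ACTB/GAPDH/POLR2A; bidirectional fit versus DMSO.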

[12] = read-out: Interleukin 6 (IL6), IL6 (gene 3569); experiment: LTEA_HepaRG_IL6: Life Technologies and Expression Analysis (LTEA) Assay for Interleukin 6 (IL6) using HepaRG (AID 2283509)
Summary of the method: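 qRT-PCR read-out of IL6 transcript, normalized to three housekeeping genes, after 48 h chemical exposure of HepaRG cells; 8-point half-log series, top 100 uM, 0.5% DMSO vehicle. Bidirectional curve fitting against DMSO baseline.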

[13] = read-out: Interleukin 6 Receptor (IL6R), IL6R (gene 3570); experiment: LTEA_HepaRG_IL6R: Life Technologies and Expression Analysis (LTEA) Assay for Interleukin 6 Receptor (IL6R) using HepaRG (AID 2283510)
Summary of the method: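 Cells were thawed, plated and cultured 48 h, then medium was changed to serum-free induction medium. Chemicals were added in duplicate (100 uM top, half-log steps, 0.5% DMSO) for 48 h. Lysates were analyzed by qRT-PCR for IL6R expression.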

[14] = read-out: Potassium channel subfamily K member 1 (KCNK1), KCNK1 (gene 3775); experiment: LTEA_HepaRG_KCNK1: Life Technologies and Expression Analysis (LTEA) Assay for Potassium channel subfamily K member 1 (KCNK1) using HepaRG (AID 2283511)
Summary of the method: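 HepaRG, 48 h exposure, 8-pt half-log series top 100 uM, 0.5% DMSO vehicle, duplicates. Readout: KCNK1 transcript by qRT-PCR (Fluidigm array), housekeeping-normalized; bidirectional curve fit relative to DMSO baseline.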

[15] = read-out: Keratin 19 (KRT19), KRT19 (gene 3880); experiment: LTEA_HepaRG_KRT19: Life Technologies and Expression Analysis (LTEA) Assay for Keratin 19 (KRT19) using HepaRG (AID 2283512)
Summary of the method: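 Differentiated HepaRG cells in serum-free induction medium, exposed 48 h in duplicate to 8 half-log concentrations up to 100 uM in 0.5% DMSO. KRT19 mRNA by qRT-PCR, normalized to ACTB, GAPDH, POLR2A; bidirectional fit vs DMSO.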

[16] = read-out: JUN Transcription Factor, JUN (gene 3725); experiment: LTEA_HepaRG_JUN: Life Technologies and Expression Analysis (LTEA) Assay for JUN Transcription Factor using HepaRG (AID 2283513)
Summary of the method: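 Read-out is JUN transcript level by TaqMan qRT-PCR, normalized to ACTB, GAPDH and POLR2A, after 48 h chemical treatment of HepaRG cells. Concentration-response spanned eight half-log points up to 100 uM in 0.5% DMSO.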

[17] = read-out: Lipase C (LIPC), LIPC (gene 3990); experiment: LTEA_HepaRG_LIPC: Life Technologies and Expression Analysis (LTEA) Assay for Lipase C (LIPC) using HepaRG (AID 2283514)
Summary of the method: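 HepaRG, 48 h exposure, 8-pt half-log series from 100 uM in 0.5% DMSO, duplicates. Readout: LIPC mRNA by Fluidigm qRT-PCR, housekeeping-normalized (ACTB/GAPDH/POLR2A). Gain or loss fitted bidirectionally against DMSO baseline.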

[18] = read-out: Lipoprotein lipase (LPL), LPL (gene 4023); experiment: LTEA_HepaRG_LPL: Life Technologies and Expression Analysis (LTEA) Assay for Lipoprotein lipase (LPL) using HepaRG (AID 2283515)
Summary of the method: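 HepaRG, 48 h exposure, 8-pt half-log dilutions from 100 uM, 0.5% DMSO vehicle, duplicates; qRT-PCR (Fluidigm array) of LPL mRNA vs housekeeping genes; bidirectional curve fit relative to DMSO baseline.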

[19] = read-out: MicroRNA 122 (MIR122), gene 406906; experiment: LTEA_HepaRG_MIR122: Life Technologies and Expression Analysis (LTEA) Assay for MicroRNA 122 (MIR122) using HepaRG (AID 2283516); also: the transcript read is the microRNA miR-122
Summary of the method: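 Human liver HepaRG cultures receive test chemicals for 48 h at eight half-log concentrations from 100 uM. Expression is quantified by qRT-PCR with ACTB/GAPDH/POLR2A normalization and fitted bidirectionally against 0.5% DMSO.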

[20] = read-out: matrix metalloproteinase-10 (MMP10), MMP10 (gene 4319); experiment: LTEA_HepaRG_MMP10: Life Technologies and Expression Analysis (LTEA) Assay for matrix metalloproteinase-10 (MMP10) using HepaRG (AID 2283517)
Summary of the method: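 Transcript levels come from Fluidigm qRT-PCR normalized to three housekeeping genes, with curves fitted bidirectionally against 0.5% DMSO. Human HepaRG cells were dosed for 48 hours at concentrations up to 100 uM.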

Measured: outcome

Sequence of Hypoxia-inducible factor 1-alpha (Homo sapiens) (Q16665 whole entry, looked up): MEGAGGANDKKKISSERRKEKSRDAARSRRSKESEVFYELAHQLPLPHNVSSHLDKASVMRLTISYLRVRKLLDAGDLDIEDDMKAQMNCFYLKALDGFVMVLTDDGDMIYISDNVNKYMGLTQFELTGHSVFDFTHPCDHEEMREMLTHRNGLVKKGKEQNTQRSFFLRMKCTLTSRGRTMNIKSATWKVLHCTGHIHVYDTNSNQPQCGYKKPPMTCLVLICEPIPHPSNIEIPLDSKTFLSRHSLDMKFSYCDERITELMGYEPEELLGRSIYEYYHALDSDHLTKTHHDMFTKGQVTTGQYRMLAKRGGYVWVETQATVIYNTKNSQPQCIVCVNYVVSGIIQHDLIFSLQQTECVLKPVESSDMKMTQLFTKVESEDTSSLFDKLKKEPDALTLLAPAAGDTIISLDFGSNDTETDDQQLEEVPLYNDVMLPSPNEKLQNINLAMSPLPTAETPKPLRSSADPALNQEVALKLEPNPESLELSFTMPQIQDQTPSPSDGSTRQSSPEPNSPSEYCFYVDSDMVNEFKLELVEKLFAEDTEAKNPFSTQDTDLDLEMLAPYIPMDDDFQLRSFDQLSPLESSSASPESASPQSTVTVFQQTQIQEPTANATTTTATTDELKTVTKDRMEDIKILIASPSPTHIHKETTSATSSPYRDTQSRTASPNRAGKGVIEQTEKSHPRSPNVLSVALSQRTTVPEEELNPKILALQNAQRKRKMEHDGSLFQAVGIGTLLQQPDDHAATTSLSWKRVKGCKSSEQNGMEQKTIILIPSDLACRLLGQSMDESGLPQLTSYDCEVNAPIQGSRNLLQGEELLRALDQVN

O=[Si]=O
not listed: [20]
inactive: all other assays above

c1ccc2occc2c1
not listed: [10]
inactive: all other assays above

CCCCCCC(C=O)=Cc1ccccc1
not listed: [20]
inactive: all other assays above

CC(C)c1cccc(C(C)C)c1
not listed: [11] | [20]
inactive: all other assays above
